The record followed here is PubChem BioAssay AID1851 (National Center for Advancing Translational Sciences (NCATS), 2009).

Out of some 16,000 compounds screened, about 5,100 (32%) were called active. Another 25% or so got no clear call; they are omitted. This is one part of the list. A number with no mark means an inactive call. Calls come from the whole dose curve; as a rule, active = well fitted curve in the direction sought with a large enough effect; inconclusive = small, poorly fitted or top-dose-only effect, or effect the other way; inactive = no such curve, though single readings can be large or run the other way.
% is set by controls: 0 for no effect and ±100 for the full control effect.

This assay deals with Cytochrome P450 3A4 (Homo sapiens) (UniProt P08684). Kind of assay: Cytochrome panel assay with activity outcomes. The conditions noted are these: recombinant CYP, pro-luciferin dealkylation, luminescence, p450-cyp3a4; series mostly up to 57.1 µM; activity, negative = inhibition: at the top concentration.
Sequence of Cytochrome P450 3A4 (Homo sapiens) (P08684 whole entry, looked up): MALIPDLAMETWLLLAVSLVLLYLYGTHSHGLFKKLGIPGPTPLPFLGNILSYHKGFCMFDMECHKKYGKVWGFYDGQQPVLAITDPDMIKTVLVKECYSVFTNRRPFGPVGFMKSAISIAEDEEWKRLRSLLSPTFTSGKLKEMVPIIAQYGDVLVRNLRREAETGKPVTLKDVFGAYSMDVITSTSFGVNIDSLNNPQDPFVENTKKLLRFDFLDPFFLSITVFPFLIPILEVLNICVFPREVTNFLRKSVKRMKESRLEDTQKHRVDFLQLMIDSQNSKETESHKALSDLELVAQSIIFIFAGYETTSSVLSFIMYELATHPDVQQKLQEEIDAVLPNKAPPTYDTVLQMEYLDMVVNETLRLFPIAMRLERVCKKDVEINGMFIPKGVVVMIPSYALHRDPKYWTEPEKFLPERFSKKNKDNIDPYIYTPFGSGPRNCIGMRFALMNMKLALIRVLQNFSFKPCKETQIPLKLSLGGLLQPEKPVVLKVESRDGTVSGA
For the molecule `Cc1ccc(C(c2nnnn2CC2CCCO2)N2CCN(C(=O)c3ccco3)CC2)cc1` (stereo not given), the AC50 (usually the concentration giving half of the maximal activity seen) was 3.55 µM (active).

For `CCOC(=O)N1N=C(c2ccccc2)CC1(O)C(F)(F)F` (stereo not given), the activity, negative = inhibition was 2.59% [at 11.4 µM].

`CN(C)C(=O)c1ccc(-n2nc(C(F)(F)F)c3c2CCCC3)cc1`: the activity, negative = inhibition was 5.72% [at 2.29 µM].

`O=C(NNC(=O)c1ccccc1O)c1ccc(Cl)cc1`: the “activity, negative = inhibition” value was 25.4%.

For `O=C(N/N=C/c1ccc(O)cc1)c1csc2ccccc12`, the activity, negative = inhibition is -23.9% [at 11.4 µM].

Consider `O=C(c1csnn1)N1CCC2(CCCN(c3ccc(-c4ccccc4)cc3)C2)CC1`, for which the concentration at half-maximal activity (AC50) was 7.94 µM (active).

On to `CC1Cc2ccccc2N1C(=O)C1CCCCN1S(=O)(=O)c1ccccc1` (stereo not given), for which the AC50 is 7.94 µM (active).

For the molecule `COc1c(N2CCN(C(=S)Nc3ccc(F)cc3)C(C)C2)c(F)cc2c(=O)c(C(=O)O)cn(C3CC3)c12` (stereo not given), the “activity, negative = inhibition” value is 4.97%.

`CC1=NN(c2ccc(F)cc2)C(=O)C1C(c1cccc(O)c1)c1c(C)[nH]n(-c2ccc(F)cc2)c1=O` (stereo not given): the “activity, negative = inhibition” value is 2.16% [at 2.29 µM].

For `Cn1c(C(=O)Nc2ccccc2)cc2sccc21`, the concentration at half-maximal activity (AC50) is 25.1 µM (active).

Take `O=C1CCCC2=C1C(c1ccc(OS(=O)(=O)c3ccc(Cl)cc3)cc1)C1=C(CCCC1=O)O2`: the AC50 is 2.24 µM (active).

Take `CCc1nnc(NC(=O)c2c(C)nn(-c3ccccc3)c2Cl)s1`: the activity, negative = inhibition is 4.89% [at 2.29 µM].

As to `COC(=O)c1ccc(NC(=O)Cn2nc(-c3ccncc3)nc2SCC(=O)Nc2nccs2)cc1`, the AC50 was 2 µM (active).

For the molecule `O=C(c1ccncc1)N1CCC2(CC1)CCN(c1ccccc1)CC2`, the “activity, negative = inhibition” value is -29.2%.

For `COc1ccc(Nc2ncc3nc(-c4cccs4)c(=O)n(Cc4cccc(OC)c4)c3n2)cc1`, the “activity, negative = inhibition” value was -22.2%.

With `CCCCn1c(NCc2ccccc2NS(=O)(=O)c2ccc(C)cc2)nc2ccccc21`, the concentration at half-maximal activity (AC50) was 3.55 µM (active).

With `COC(=O)c1ccc(/C=N\NC(=O)c2ccc(C)cc2Cl)cc1`, the AC50 is 3.55 µM (active).

In the case of `N#Cc1ccccc1/C=N/Nc1nc(-c2ccccc2)c2cc(Cl)ccc2n1`, the AC50 was 6.31 µM (active).

`CCOC(=O)c1ccc(Nc2nc(-c3cccnc3)nc3ccccc23)cc1`: the concentration at half-maximal activity (AC50) was 11.2 µM (active).

In the case of `CC1CCc2cc(F)ccc2N1C(=O)CSc1nnc2c(n1)[nH]c1ccc(F)cc12` (stereo not given), the AC50 was 2 µM (active).

For `CCCCCCCCCCCCCCCCCCNC(=O)OC[C@@H](COP(=O)([O-])OCC[n+]1ccsc1)OC`, the “activity, negative = inhibition” value was 9.2%.

Consider `O=C(O)c1ccc(S(=O)(=O)N=Nc2c(O)[nH]c3ccccc23)cc1`, for which the “activity, negative = inhibition” value was 14.3% [at 11.4 µM].

Turning to `COc1ccc(CC(=O)Nc2cccc(-c3nnc(-c4ccco4)o3)c2)cc1`, the AC50 is 2 µM (active).

Consider `CC(C)Oc1ccc(C(=O)Nc2ccc(NC(=O)c3ccco3)c(Cl)c2)cc1`, for which the “activity, negative = inhibition” value is -24.4%.

Turning to `CN1CCN(c2ncc3nc(-c4ccccc4)c(=O)n(C)c3n2)CC1`, the “activity, negative = inhibition” value is 16%.

Turning to `CC1CCN(S(=O)(=O)c2ccc3c(c2)C(=NO)c2cc(S(=O)(=O)N4CCC(C)CC4)ccc2-3)CC1`, the “activity, negative = inhibition” value is -0.656% [at 2.29 µM].

Regarding `Clc1ccc(CSC2=NCCN2)cc1Cl`, the activity, negative = inhibition is -8.56% [at 11.4 µM].

Consider `S=C(NCCSCc1c(Cl)cccc1Cl)Nc1ccccc1`, for which the AC50 was 7.08 µM (active).

In the case of `Cn1c(=O)c2[nH]c(COCc3nc4c([nH]3)c(=O)n(C)c(=O)n4C)nc2n(C)c1=O`, the activity, negative = inhibition is -0.524% [at 11.4 µM].

In the case of `O=C(O)[C@@H]1CCCN1Cc1ccc2c(c1)OCO2`, the activity, negative = inhibition is -11.9% [at 11.4 µM].

Take `Fc1nc(N2CCCC2)c(F)c(Oc2ccccc2Oc2c(F)c(F)nc(N3CCCC3)c2F)c1F`: the “activity, negative = inhibition” value is 17.1%.

Consider `Cn1c(=O)c(-c2cccs2)nc2cncnc21`, for which the concentration at half-maximal activity (AC50) was 7.94 µM (active).

Regarding `CCOC(=O)N/N=C1/C[C@@H](O)[C@@H](O)[C@@H]2[C@@H]3C(=O)N(C4CCCCC4)C(=O)[C@H]3CC[C@@H]12`, the activity, negative = inhibition was -20.8% [at 11.4 µM].

As for `Cc1ccccc1NC(=O)/C(=C/c1ccccc1)c1ccccc1`, the activity, negative = inhibition was 12.5% [at 11.4 µM].

Consider `O=C(Nc1c(C(=O)N2CCOCC2)cnn1-c1ccccc1)c1ccco1`, for which the “activity, negative = inhibition” value is -5.43%.

`Cc1nn(C)cc1CNC(=O)CCC(=O)O`: the “activity, negative = inhibition” value was 2.19%.

`CC(=O)Nc1ccc2c(c1)OCCOCCOc1cc(NC(C)=O)ccc1OCCOCCOCCO2`: the “activity, negative = inhibition” value is -17.9%.

Take `O=c1c2ccccc2c(-c2ccccc2)nn1Cc1ccc(Cl)cc1`: the concentration at half-maximal activity (AC50) was 17.8 µM (active).

As to `CCOc1ccc(-c2nnc3n2N=C(c2ccc(OC)cc2)CS3)cc1`, the half-maximal activity concentration (AC50) was 15.8 µM (active).

With `CCN(CC)C[C@@H]1CCCCN1CC(=O)N1c2ccccc2C(=O)Nc2cccnc21`, the half-maximal activity concentration (AC50) was 12.6 µM (active).

Turning to `CC1=C(C(=O)Nc2ccccc2F)C(c2ccsc2)C2=C(CC(c3ccccc3)CC2=O)N1` (stereo not given), the AC50 is 3.55 µM (active).

As for `CN(C)C(N)=NCCC[C@H](N)C(=O)O`, the “activity, negative = inhibition” value is 2.12%.

Consider `COCCn1c(=O)c(-c2cccc(C#N)c2)nc2cnc(OCc3ccccc3)nc21`, for which the AC50 is 10 µM (active).

Regarding `CN1CCN(S(=O)(=O)c2cc([N+](=O)[O-])ccc2N2CCCCCC2)CC1`, the AC50 was 0.794 µM (active).

For the molecule `OC(CNCc1ccc(F)cc1)(c1ccc(F)cc1)c1ccc(F)cc1`, the AC50 was 2 µM (active).

`CS(=O)(=O)N(Cc1cc2ccccc2[nH]c1=O)C1CCCCC1`: the AC50 is 2.24 µM (active).

For `Cc1c(S(=O)(=O)O)ccc(N=Nc2c(O)c(C(=O)O)cc3ccccc23)c1Cl`, the activity, negative = inhibition was 1.31% [at 11.4 µM].

For `CCCn1nnnc1-c1cccc(Cl)c1`, the “activity, negative = inhibition” value is -8.36%.

On to `Cc1c(C(=O)NN2CCOCC2)nn(-c2ccc(Cl)cc2Cl)c1-c1ccc(I)cc1`, for which the “activity, negative = inhibition” value was -26.3%.

For the molecule `CCOC(=O)C(=Cc1ccc(F)cc1)C(=O)OCC`, the “activity, negative = inhibition” value was 11.9%.
